# Reference: PubChem BioAssay
# Calls of active or inactive are those of the source. No rule for the calls is given here.
# Biological target: L-lactate dehydrogenase (Plasmodium falciparum (isolate CDC / Honduras)) (UniProt Q27743)
# Test: PfLDH activity inhibition – cell lysate, 3D7 strain, counter-screen for P. falciparum growth inhibition project (AID 2304);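 also: 0% = vehicle and 100% = reference inhibitor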
# Details: P. falciparum 3D7 crude extract, LDH APAD/NBT absorbance; at 2 µM; stronger effect = higher value
# L-lactate dehydrogenase (Plasmodium falciparum (isolate CDC / Honduras)), sequence (Q27743 whole entry, looked up): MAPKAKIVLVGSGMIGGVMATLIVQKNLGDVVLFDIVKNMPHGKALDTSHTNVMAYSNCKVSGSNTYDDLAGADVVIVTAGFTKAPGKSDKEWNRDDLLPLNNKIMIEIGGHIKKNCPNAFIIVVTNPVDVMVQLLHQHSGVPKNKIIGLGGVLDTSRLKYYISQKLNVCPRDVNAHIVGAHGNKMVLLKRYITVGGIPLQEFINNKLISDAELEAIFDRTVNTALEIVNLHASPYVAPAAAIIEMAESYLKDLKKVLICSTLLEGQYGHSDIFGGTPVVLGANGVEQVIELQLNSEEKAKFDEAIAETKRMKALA
row,SMILES,inhibition
1,Clc1ccc(Nc2nc(Nc3ccc(Cl)c(Cl)c3)nc(Sc3nc4ccccc4[nH]3)n2)cc1Cl,1% (inactive)
2,CCc1c(C)c2ccc3c(c2oc1=O)CN(CCc1ccc(F)cc1)CO3,-2% (inactive)
3,c1cc(CN2CCc3ccccc3CC2)cc(-c2c[nH]c3nc(NC4CCCC4)ncc23)c1,-3% (inactive)
4,C[C@H](N[C@H]1CCCc2c1[nH]c1ccc(Br)cc21)c1ccccc1,4% (inactive)
5,CCCCc1cc(NCc2ccncc2)nc(Nc2ccccc2)n1,-3% (inactive)
6,CCC1CN(S(=O)(=O)c2ccc3c(c2)NC(=O)CC(=O)N3)c2cc(Cl)ccc2O1 (stereo not drawn),-5% (inactive)
7,Cc1cccc(Nc2nccc(NCC(O)c3ccc(C(F)(F)F)cc3)n2)c1 (stereo not drawn),0% (inactive)
8,CCCCCc1cnc2nc(N)nc(N)c2c1,-1% (inactive)
9,CCCCCCCN1CC[C@@H](CCCc2ccnc3ccc(OCCC4CCNCC4)cc23)[C@@H](CC)C1,-4% (inactive)
10,CCOCCCn1c(=N)c(C(=O)NC(C)c2ccccc2)cc2c(=O)n3cccc(C)c3nc21 (stereo not drawn),-4% (inactive)
11,O=S(=O)(NCCN1CCCC1)c1ccc(-c2ccc(CNCc3ccc(F)cc3)cc2)cc1,4% (inactive)
12,CCN(CC)c1ccc(-c2nc3ncc(Cl)cc3[nH]2)cc1,-5% (inactive)
13,CC(C)(C)c1ccc(CN2CCC(CNC(=O)c3cc(-c4ccccc4F)cs3)C2)cc1 (stereo not drawn),4% (inactive)
14,COc1ccc2nccc([C@@H](O)CN3CCC(NC(=O)C(c4ccsc4)N4CCN(c5ccccc5OC)CC4)CC3)c2c1 (stereo partly drawn),-2% (inactive)
15,CC(CN(C)C)C(=O)Nc1cccc(-c2ccc(-c3nc4ccccc4[nH]3)cc2)c1 (stereo not drawn),-8% (inactive)
16,CC(C)(C)CNc1noc(-c2sccc2Br)n1,-7% (inactive)
17,Cc1ccc2c(Cl)c(C(=O)N3CC(C)OC(C)C3)sc2c1 (stereo not drawn),3% (inactive)
18,O=C(O[C@@H]1CN[C@H](C#Cc2cc3ncnc(Nc4ccc5c(cnn5Cc5cccc(F)c5)c4)c3s2)C1)N1CCCC1,-3% (inactive)
19,COc1ccc2c(c1)Sc1ccccc1C(N1CCN(CCO)CC1)C2 (stereo not drawn),-3% (inactive)
20,CC(=O)N[C@@H]1c2cc(C(C)=O)ccc2OC(C)(C)[C@@H]1O,-3% (inactive)

row,SMILES,inhibition
1,O=C(/C=C/c1ccc(Cl)cc1Cl)N1CCC(CCN2CCC(c3c[nH]c4ccccc34)CC2)CC1,-6% (inactive)
2,COC(=O)c1cccc(CNCc2cccc(-c3ccc(-c4nc5c(C)cccc5[nH]4)s3)c2)c1,1% (inactive)
3,CS(=O)(=O)n1c(CN2CCN(c3ncc(C(F)(F)F)cc3Cl)CC2)nc2ccccc21,-4% (inactive)
4,Cc1ccc(Nc2nc3cc(N(C)c4ccnc(Nc5cccc(CS(C)(=O)=O)c5)n4)ccc3o2)cc1,3% (inactive)
5,O=C(Nc1ccc2c(c1)CCN(C1CCC1)CC2)c1cn(-c2ccccc2)nc1-c1ccccc1,3% (inactive)
6,COc1ccc(C2c3cc(OC)c(OC)cc3C(=NO)C2C)cc1OC (stereo not drawn),-2% (inactive)
7,CN(C)CCC1CCN(CCS(=O)(=O)c2cccc(Nc3ncc(-c4cccc(F)c4)cn3)c2)CC1,-2% (inactive)
8,COc1ccc2ncc(F)c(CCN3CCC(NCc4cc5c(cn4)OCCS5)CC3)c2c1,-6% (inactive)
9,CC(C)c1ccc(OCC(O)CN(CCN2CCOCC2)C(=O)Nc2ccc(Br)cc2)cc1 (stereo not drawn),-2% (inactive)
10,COc1ccccc1N1CCN(C(C(=O)NCc2ccc3c(c2)OCO3)c2ccc3c(c2)OCCCO3)CC1 (stereo not drawn),5% (inactive)
11,COc1ccc2nccc([C@@H](O)CN3CCC(NC(=O)C(c4cc5ccccc5s4)N4CCN(c5ccccc5OC)CC4)CC3)c2c1 (stereo partly drawn),-2% (inactive)
12,O=C(NCCCCCN1CCC(c2ccc(O)cc2)CC1)c1ccc(-c2ccccc2)cc1,-1% (inactive)
13,CCc1cccc2sc(N3CCN(C(=O)c4ccc([N+](=O)[O-])o4)CC3)nc12,0% (inactive)
14,Cc1nc2nc(N)nc(N)c2c(C)c1Cc1ccccc1,3% (inactive)
15,CC(C(=O)OCCOCn1cnc2c(=O)[nH]c(N)nc21)N(C)C(=O)OC(C)(C)C (stereo not drawn),2% (inactive)
16,CCc1c(CCNCCCCCCNC(C)(C)Cc2ccc3c(c2CC)OCO3)ccc(OC)c1OC,-1% (inactive)
17,COc1ccc(OCCCN2CCCCC2)cc1S(=O)(=O)c1ccc(OCc2ccc(C(F)(F)F)cc2)cc1,-2% (inactive)
18,CC1(C)N=C(N)N=C(N)N1c1cccc(I)c1,-2% (inactive)
19,CCCCN1CCN(CCCNc2c3ccccc3nc3ccccc23)CC1,-7% (inactive)

# System: not listed separately
# Test: inhibition of 3D7 malaria parasite growth – strain 3D7 (AID 2306);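 also: 0% = DMSO wells and 100% = chloroquine plus artemisinin control wells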
# Details: P. falciparum 3D7 erythrocytic growth, LDH absorbance, 72 h; at 2 µM; stronger effect = higher value
row,SMILES,growth inhibition
1,Clc1ccc(Nc2nc(Nc3ccc(Cl)c(Cl)c3)nc(Sc3nc4ccccc4[nH]3)n2)cc1Cl,99% (active)
2,CCc1c(C)c2ccc3c(c2oc1=O)CN(CCc1ccc(F)cc1)CO3,94% (active)
3,c1cc(CN2CCc3ccccc3CC2)cc(-c2c[nH]c3nc(NC4CCCC4)ncc23)c1,99% (active)
4,C[C@H](N[C@H]1CCCc2c1[nH]c1ccc(Br)cc21)c1ccccc1,96% (active)
5,CCCCc1cc(NCc2ccncc2)nc(Nc2ccccc2)n1,96% (active)
6,CCC1CN(S(=O)(=O)c2ccc3c(c2)NC(=O)CC(=O)N3)c2cc(Cl)ccc2O1 (stereo not drawn),99% (active)
7,Cc1cccc(Nc2nccc(NCC(O)c3ccc(C(F)(F)F)cc3)n2)c1 (stereo not drawn),101% (active)
8,CCCCCc1cnc2nc(N)nc(N)c2c1,82% (active)
9,CCCCCCCN1CC[C@@H](CCCc2ccnc3ccc(OCCC4CCNCC4)cc23)[C@@H](CC)C1,104% (active)
10,CCOCCCn1c(=N)c(C(=O)NC(C)c2ccccc2)cc2c(=O)n3cccc(C)c3nc21 (stereo not drawn),95% (active)
11,O=S(=O)(NCCN1CCCC1)c1ccc(-c2ccc(CNCc3ccc(F)cc3)cc2)cc1,94% (active)
12,CCN(CC)c1ccc(-c2nc3ncc(Cl)cc3[nH]2)cc1,85% (active)
13,CC(C)(C)c1ccc(CN2CCC(CNC(=O)c3cc(-c4ccccc4F)cs3)C2)cc1 (stereo not drawn),100% (active)
14,COc1ccc2nccc([C@@H](O)CN3CCC(NC(=O)C(c4ccsc4)N4CCN(c5ccccc5OC)CC4)CC3)c2c1 (stereo partly drawn),95% (active)
15,CC(CN(C)C)C(=O)Nc1cccc(-c2ccc(-c3nc4ccccc4[nH]3)cc2)c1 (stereo not drawn),98% (active)
16,CC(C)(C)CNc1noc(-c2sccc2Br)n1,82% (active)
17,Cc1ccc2c(Cl)c(C(=O)N3CC(C)OC(C)C3)sc2c1 (stereo not drawn),100% (active)
18,O=C(O[C@@H]1CN[C@H](C#Cc2cc3ncnc(Nc4ccc5c(cnn5Cc5cccc(F)c5)c4)c3s2)C1)N1CCCC1,86% (active)
19,COc1ccc2c(c1)Sc1ccccc1C(N1CCN(CCO)CC1)C2 (stereo not drawn),95% (active)
20,CC(=O)N[C@@H]1c2cc(C(C)=O)ccc2OC(C)(C)[C@@H]1O,97% (active)

row,SMILES,growth inhibition
1,O=C(/C=C/c1ccc(Cl)cc1Cl)N1CCC(CCN2CCC(c3c[nH]c4ccccc34)CC2)CC1,98% (active)
2,COC(=O)c1cccc(CNCc2cccc(-c3ccc(-c4nc5c(C)cccc5[nH]4)s3)c2)c1,103% (active)
3,CS(=O)(=O)n1c(CN2CCN(c3ncc(C(F)(F)F)cc3Cl)CC2)nc2ccccc21,83% (active)
4,Cc1ccc(Nc2nc3cc(N(C)c4ccnc(Nc5cccc(CS(C)(=O)=O)c5)n4)ccc3o2)cc1,90% (active)
5,O=C(Nc1ccc2c(c1)CCN(C1CCC1)CC2)c1cn(-c2ccccc2)nc1-c1ccccc1,103% (active)
6,COc1ccc(C2c3cc(OC)c(OC)cc3C(=NO)C2C)cc1OC (stereo not drawn),90% (active)
7,CN(C)CCC1CCN(CCS(=O)(=O)c2cccc(Nc3ncc(-c4cccc(F)c4)cn3)c2)CC1,96% (active)
8,COc1ccc2ncc(F)c(CCN3CCC(NCc4cc5c(cn4)OCCS5)CC3)c2c1,89% (active)
9,CC(C)c1ccc(OCC(O)CN(CCN2CCOCC2)C(=O)Nc2ccc(Br)cc2)cc1 (stereo not drawn),98% (active)
10,COc1ccccc1N1CCN(C(C(=O)NCc2ccc3c(c2)OCO3)c2ccc3c(c2)OCCCO3)CC1 (stereo not drawn),88% (active)
11,COc1ccc2nccc([C@@H](O)CN3CCC(NC(=O)C(c4cc5ccccc5s4)N4CCN(c5ccccc5OC)CC4)CC3)c2c1 (stereo partly drawn),100% (active)
12,O=C(NCCCCCN1CCC(c2ccc(O)cc2)CC1)c1ccc(-c2ccccc2)cc1,92% (active)
13,CCc1cccc2sc(N3CCN(C(=O)c4ccc([N+](=O)[O-])o4)CC3)nc12,97% (active)
14,Cc1nc2nc(N)nc(N)c2c(C)c1Cc1ccccc1,95% (active)
15,CC(C(=O)OCCOCn1cnc2c(=O)[nH]c(N)nc21)N(C)C(=O)OC(C)(C)C (stereo not drawn),87% (active)
16,CCc1c(CCNCCCCCCNC(C)(C)Cc2ccc3c(c2CC)OCO3)ccc(OC)c1OC,101% (active)
17,COc1ccc(OCCCN2CCCCC2)cc1S(=O)(=O)c1ccc(OCc2ccc(C(F)(F)F)cc2)cc1,94% (active)
18,CC1(C)N=C(N)N=C(N)N1c1cccc(I)c1,95% (active)
19,CCCCN1CCN(CCCNc2c3ccccc3nc3ccccc23)CC1,101% (active)
